# Bioassay records: PubChem, National Center for Advancing Translational Sciences (NCATS)
# Rab9 prom act: qHTS Assay for Rab9 Promoter Activators; Potency, µM (titrated, usually from 9.22 µM), without a hit: at the highest dose activation, negative = inhibition, hits mostly activators; Huh7 Rab9 promoter-luciferase reporter, luminescence, 24 h; hit rate 2.8% among 320,000; note: % of control where 0% means no effect; nearly all actives have a fitted effect of over 60% in size
#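 Huh7 cells stably carrying Rab9 promoter–luciferase reporter, plated 1500 cells/well, compound added after 2 h and incubated 24 h at 37 °C; luciferase luminescence then read after 10 min with detection reagent.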
# KinaseGlo FLuc: Counterscreen for Luciferase (Kinase-Glo TM) Inhibition | Luciferin 4-monooxygenase (Photuris pensylvanica), Q27757 | Kinase-Glo luciferase, ATP luminescence, 8 min | Potency, µM (top dose mostly 38.3 µM), inactives show at the top dose activity change, negative = inhibition, usual class: inhibitors | hit rate 0.28% among 200,000; note: % is set by controls: 0 for no effect and ±100 for the full control effect; nearly all actives have a fitted effect of over 60% in size
#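 Recombinant Kinase-Glo luciferase, 10 uM ATP (linear range), luciferin; imidazole pH 7.2 / KCl / MgCl2 / Tween / BSA buffer; 8 min RT; luminescence.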
# FLuc counter: qHTS profiling assay for firefly luciferase inhibitor/activator using purifed enzyme and Km concentrations of substrates (counterscreen for miR-21 project) | AID 588342, 2011 | Potency, µM (highest dose often 57.5 µM), for the others: at the highest dose activity change, negative = inhibition, usual class: inhibitors | purified FLuc, Km substrates, luminescence inhibition | Luciferin 4-monooxygenase (Photinus pyralis), P08659 | hit rate 6.9% among 360,000;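 note: plate controls were vehicle for no effect and reference inhibitor for full effect; nearly all actives have a fitted effect of over 55% in size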
# Target sequence (P08659 whole entry, looked up): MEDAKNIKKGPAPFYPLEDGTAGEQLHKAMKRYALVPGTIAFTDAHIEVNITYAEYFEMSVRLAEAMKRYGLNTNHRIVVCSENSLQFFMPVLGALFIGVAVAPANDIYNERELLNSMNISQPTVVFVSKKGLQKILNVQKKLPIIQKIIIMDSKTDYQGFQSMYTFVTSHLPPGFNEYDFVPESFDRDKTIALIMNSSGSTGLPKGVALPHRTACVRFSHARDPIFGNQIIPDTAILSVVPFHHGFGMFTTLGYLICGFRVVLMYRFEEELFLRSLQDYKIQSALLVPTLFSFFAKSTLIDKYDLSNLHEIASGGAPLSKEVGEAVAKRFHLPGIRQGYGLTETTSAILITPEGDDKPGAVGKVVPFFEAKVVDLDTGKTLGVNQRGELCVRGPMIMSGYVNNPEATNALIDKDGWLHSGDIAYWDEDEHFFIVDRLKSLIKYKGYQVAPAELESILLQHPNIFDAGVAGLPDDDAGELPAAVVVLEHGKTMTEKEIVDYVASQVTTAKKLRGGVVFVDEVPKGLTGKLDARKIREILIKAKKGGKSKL
#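 Purified P. pyralis luciferase (10nM final) with 10uM D-luciferin and 10uM ATP (Km levels) in 50mM Tris acetate pH 7.5, 10mM Mg acetate, 0.01% Tween-20, 0.05% BSA; qHTS 6-point titration, ~60 µM downward; luminescence read.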
# NPC1 prom act: qHTS Assay for NPC1 Promoter Activators. Huh7 NPC1 promoter luciferase reporter, 24 h. Potency, µM (series often up to 9.22 µM), without a hit: at the top dose activation, usual class: activators. hit rate 2.4% among 320,000. AID 485313, 2010; note: % of control where 0% means no effect; nearly all actives have a fitted effect of over 60% in size
#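 Quantitative HTS used a cell-based reporter: Huh7 cells stably bearing the NPC1 promoter upstream of luciferase were treated with compounds for 24 h, and promoter activation was read as luminescence.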
# ELG1 genotoxic: qHTS screen for small molecules that induce genotoxicity in human embryonic kidney (HEK293T) cells expressing luciferase-tagged ELG1. AID 504466, 2011. hit rate 1.3% among 330,000. HEK293T ELG1-luciferase reporter, luminescence, 16 h. Potency, µM (top dose mostly 46 µM), inactives show at the top dose activity change, positive = activation, hits mostly activators; note: % of control where 0% means no effect; nearly all actives have a fitted effect of over 60% in size
#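 DMSO vehicle served as control against compound-treated ELG1-luciferase HEK293T cells; exposure lasted 16 hr at 37 °C and 5% CO2, followed by ONE-Glo luminescence detection after 30 min.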
# SMN2 splice up: qHTS Assay for Enhancers of SMN2 Splice Variant Expression; HEK293 SMN2-luciferase splicing reporter, luminescence, 30-36 h; Potency, µM (top dose mostly 46.1 µM), for the others: top-dose activity change, positive = activation, hits mostly activators; hit rate 2.8% among 210,000; AID 1458, 2008; note: % of control where 0% means no effect; nearly all actives have a fitted effect of over 55% in size
#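 qHTS luciferase splicing reporter: luminescence rises when SMN2 exon 7 is included in transfected HEK293 cells. Compound exposure lasted 30-36 h at 37C, with 4.5 mM final sodium butyrate as control, followed by a ONE-Glo read.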
# * marks the source's active call; other numbers are inactive results; ? = inconclusive; · = no result given; [ ] = remark or other dose. Most compounds without a hit are left out; they make up all but 7.4% or so of the library. Calls come from the whole dose curve; as a rule, active = well fitted curve in the direction sought with a large enough effect; inconclusive = small, poorly fitted or top-dose-only effect, or another doubt; inactive = no such curve, though single readings can be large; an effect the other way counts as inactive or inconclusive. Potency is the fitted concentration of half-maximal effect.
SMILES,Rab9 prom act,KinaseGlo FLuc,FLuc counter,NPC1 prom act,ELG1 genotoxic,SMN2 splice up
O=C(Nc1ccc(OCC(=O)N2CCOCC2)cc1)c1ccccc1F,27.2%,·,4.78µM*,22.0%,19.7%,·
Cc1cc(C)cc(-n2c(SCC(=O)Nc3ccccc3F)nc3c(oc4ccccc43)c2=O)c1,·,·,-6.0%,·,·,-7.5%
CN(C)c1ccc(/C=N/NC(=O)c2ccc3nc[nH]c3c2)cc1,17.8%,·,13.5µM*,3.4%,8.6%,·
Oc1cccc(/C=N/N2CCCCC2)c1O,-16.4%,·,9.53µM*,-2.9%,?,·
Cc1ccc(-c2nn(-c3ccc(F)cc3)cc2C(=O)NCCCN2CCCC2=O)cc1,2.9%,·,10.7µM*,1.4%,-6.7%,·
O=C(COc1ccc(Cl)cc1Cl)N/N=C/CCc1ccccc1,10.3%,-0.1%,1.5%,0.4%,0.4%,-13.5%
O=C(O)/C=C\C(=O)Nc1ccc2c(c1)C(=O)c1cc(F)ccc1-2,·,-3.4%[7.66 µM],·,·,·,-6.9%[9.22 µM]
COc1cc(/C=C(\C#N)C(=O)Nc2ccccn2)ccc1O,-1.7%,·,10.7µM*,-3.5%,?,·
Cc1cc(Nc2ccc(Cl)cc2)nc(N)n1,?,-3.2%,19µM*,?,?,15.9%
CC(CC(=O)Nc1nc2ccccc2[nH]1)n1ccnc1 (configuration not stated),10.1%,-0.3%,-3.7%,-0.3%,0.3%,4.6%
CC(=O)Nc1cccc(NC(=O)c2oc3ccccc3c2C)c1,3.55µM*,7.4%,6.01µM*,3.16µM*,?,11.2µM*
COc1ccc(C(=O)N(Cc2cc(OC)c(OC)c(OC)c2)C2CCS(=O)(=O)C2)cc1Cl (configuration not stated),·,·,-0.5%,·,·,5.1%
CCOc1ccc(Nc2nc3c(S(=O)(=O)c4ccc(CC)cc4)nnn3c3ccc(Cl)cc23)cc1,·,·,2.1%,·,·,5.0%
Cc1ccc(NC(c2cccc(Cl)c2)c2nnc(-c3ccccc3)o2)cc1F (configuration not stated),·,·,-2.0%,·,·,-4.3%
CCN(CC)S(=O)(=O)c1cccc(-c2nc3n(n2)Cc2ccccc2-3)c1,?,-3.7%,12µM*,?,5.3%,-16.5%
Cc1ccc(-c2noc(-c3ccccc3C(=O)N3CCN(C)CC3)n2)cc1,14.9%,0.4%,?,0.2%,?,-4.0%
Fc1ccc(C2=NNC(=NCc3ccccc3)SC2)cc1F,?,-0.3%,?,?,13.1%,?
COc1ccc(/C(N)=N/OC(=O)c2cccc([N+](=O)[O-])c2C)cc1,25.7%,-5.2%,16.9µM*,19.9%,?,27.5%
CN(C)S(=O)(=O)c1cccc(NC(=S)N/N=C/c2cc(Br)ccc2O)c1,-37.8%,·,19µM*,-19.8%,7.7%,·
O=C1C(C2=NC(c3ccccn3)C3C(=O)N(c4ccc(Cl)cc4Cl)C(=O)C23)=C(O)c2ccccc21 (configuration not stated),-23.2%,·,5.9%,-8.2%,-0.3%,·
COc1ccc(/C=C/C(=O)Nc2ccccc2C(=O)N2CCCC2)cc1,?,1.8%,9.53µM*,?,15.4%,7.5%
Oc1ccccc1/C=N/N1CCCCC1,14.1%,-5.2%,23.9µM*,-0.1%,?,1.8%
Cc1c(C(=O)Nc2ccc(Cl)cn2)oc2ccccc12,20.7%,-1.6%,-6.5%,27.9%,?,?
COc1ccc(/C=C/C(=O)c2ccc(C)s2)cc1,·,-25.4%,·,·,·,·
CN(C)CCN(C(=O)c1cccs1)c1nc2cc3c(cc2s1)OCCO3,?,·,-17.4%,20.7%,?,·
COc1ccc(-n2sc3ccc(F)cc3c2=O)cc1,3.55µM*,·,?,?,5.3%,·
O=C(N/N=C/c1ccccn1)c1ccccc1,3.55µM*,-5.3%,10.7µM*,?,?,11.2µM*
O=C(c1cc(COc2ccc(F)cc2Cl)on1)N1CC2C[C@@H]3CC1C[C@H](C2)C3,2.51µM*,·,6.75µM*,3.16µM*,9.2µM*,·
CCOC(=O)Cc1nn(CC)c(=O)c2ccccc12,-11.1%,-1.6%,-0.7%,-0.8%,2.3%,·
